Screening data: PubChem, several laboratories
GDH-TPI inh: GDH-TPI coupling enzyme inhibitors, primary screen, artefact control for M. tuberculosis FBA inhibitor project, biochemical, absorbance, full deck; GDH-TPI coupled enzyme counterscreen, NADH absorbance; inhibition, % at 4.8 µM; hit rate 1.2% among 360,000
BH1578 lux ind: inducers of Vibrio cholerae quorum light production without autoinducers, primary screen, BH1578 luxS cqsA deficient, single point; hit rate 0.16% among 350,000; AID 588436, 2011; activation, % at 18.7 µM; V. cholerae BH1578 lux reporter, luminescence, 6 h; in the data active means activation mostly above about 9.7%, no sharp cut-off
Mtb FBA inh: Mtb FBA enzyme inhibitors, primary screen, biochemical, fluorescence, strain H37Rv | hit rate 2.3% among 360,000 | inhibition, % at 1 µM | purified M. tuberculosis FBA, fluorescence read-out | Fructose-bisphosphate aldolase (Mycobacterium tuberculosis (strain ATCC 25618 / H37Rv)), …; in the data active means inhibition above about 27%
Target sequence (P9WQA3 whole entry, looked up): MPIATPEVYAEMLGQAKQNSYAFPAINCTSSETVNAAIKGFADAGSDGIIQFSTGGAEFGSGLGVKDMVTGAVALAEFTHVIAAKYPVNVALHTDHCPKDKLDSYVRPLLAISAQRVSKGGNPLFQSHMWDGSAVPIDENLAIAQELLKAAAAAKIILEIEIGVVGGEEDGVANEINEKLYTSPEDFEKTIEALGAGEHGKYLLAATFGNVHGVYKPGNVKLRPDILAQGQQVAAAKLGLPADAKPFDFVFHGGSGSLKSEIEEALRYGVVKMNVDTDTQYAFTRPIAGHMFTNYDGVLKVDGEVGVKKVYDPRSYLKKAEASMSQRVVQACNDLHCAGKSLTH
CCHF vOTU inh: CCHFV vOTU protease inhibitors, primary screen, biochemical, Pep-AMC substrate, fluorescence | inhibition, % at 11.5 µM | hit rate 0.55% among 370,000 | AID 651958, 2012
A number is an active result. In the library only some 3.9% were active in any assay of this set; here they are far more common. Unless noted, no stated cut-off is given here; in the data, active means inhibition above about 30%; inactive means the rest.

`CC(=O)OCC=C1CCC2C3CC(C)C4=CC(=O)CCC4(C)C3C(O)CC12C` (stereo not drawn) gave GDH-TPI inh inactive, BH1578 lux ind inactive, Mtb FBA inh inactive and CCHF vOTU inh inactive.
`N#Cc1cccc(NC(=O)COC(=O)c2ccc3c(=O)n4c(nc3c2)CCC4)c1` gave CCHF vOTU inh inactive.
Screening C=C(C)c1ccc(C(C)(C)NC(=O)N(Cc2ccccc2)Cc2ccco2)cc1 returned GDH-TPI inh inactive, BH1578 lux ind inactive, Mtb FBA inh inactive and CCHF vOTU inh inactive.
Screening CCC1CCCCN1C(=O)Cn1c(=O)n(CCCC(=O)NCc2ccco2)c(=O)c2sccc21 (stereo not drawn) returned GDH-TPI inh inactive, BH1578 lux ind inactive, Mtb FBA inh inactive and CCHF vOTU inh inactive.
For Fc1ccc2nc(Nc3nc4c(F)cc(F)cc4s3)sc2c1 the results were GDH-TPI inh inactive, BH1578 lux ind inactive, Mtb FBA inh inactive and CCHF vOTU inh inactive.
For Cc1noc(NS(=O)(=O)c2ccc(NC(=O)c3ccc(N(C)C)cc3)cc2)c1C the results were GDH-TPI inh 32, BH1578 lux ind inactive, Mtb FBA inh inactive and CCHF vOTU inh inactive.
O=C(COC(=O)c1ccccc1C(=O)c1ccccc1)NCCc1ccccc1 was read as GDH-TPI inh inactive, BH1578 lux ind inactive, Mtb FBA inh inactive and CCHF vOTU inh inactive.
Screening CCOC(=O)N1CCC(NC(=O)c2ccc3c(c2)N(CC)CCS3)CC1 returned GDH-TPI inh inactive, BH1578 lux ind inactive, Mtb FBA inh 73 and CCHF vOTU inh inactive.
Screening Cc1cc(OC(C)C(=O)NCc2cccnc2)c2c(C)c(Cc3ccccc3)c(=O)oc2c1 (stereo not drawn) returned GDH-TPI inh inactive, BH1578 lux ind inactive, Mtb FBA inh inactive and CCHF vOTU inh inactive.
`N#Cc1cc2cc3c(cc2nc1SCC(=O)N1CCOCC1)OCO3` gave GDH-TPI inh inactive, BH1578 lux ind inactive, Mtb FBA inh inactive and CCHF vOTU inh inactive.
For CCN(CC)C(=O)COc1ccc2oc(-c3ccco3)cc(=O)c2c1 the results were GDH-TPI inh inactive, BH1578 lux ind inactive, Mtb FBA inh 134.3 and CCHF vOTU inh inactive.
For COc1ccc(-c2c(C(F)(F)F)oc3c(CN4CCN(C)CC4)c(O)ccc3c2=O)cc1 the results were GDH-TPI inh inactive, BH1578 lux ind inactive, Mtb FBA inh inactive and CCHF vOTU inh inactive.
For CC(C)c1cc(NCC2CCCO2)n2c(nc3ccccc32)c1C#N (stereo not drawn) the results were GDH-TPI inh inactive, BH1578 lux ind inactive, Mtb FBA inh active and CCHF vOTU inh inactive.
`N=C1/C(=C/c2ccc(-c3cccc(C(=O)O)c3)o2)C(=O)N=C2SC(CC(=O)N3CCOCC3)=NN12` gave GDH-TPI inh inactive, BH1578 lux ind inactive, Mtb FBA inh inactive and CCHF vOTU inh inactive.
Screening O=C(NC1=NCCS1)c1ccc(Cl)cc1 returned GDH-TPI inh inactive, BH1578 lux ind inactive, Mtb FBA inh inactive and CCHF vOTU inh inactive.
Screening COc1ccc2c(C(=O)NCCCCO)c(-c3ccc(S(C)(=O)=O)cc3)sc2c1 returned GDH-TPI inh inactive, BH1578 lux ind inactive, Mtb FBA inh active and CCHF vOTU inh inactive.
`COc1ccc(/C=N\N=C2/SC(CC(=O)O)C(=O)N2c2ccc(O)cc2)cc1OC` (stereo not drawn) gave GDH-TPI inh 44, BH1578 lux ind inactive, Mtb FBA inh inactive and CCHF vOTU inh inactive.
Screening CC(C)(C)c1cc(C(F)(F)F)c(C#N)c(=O)[nH]1 returned GDH-TPI inh inactive, BH1578 lux ind inactive, Mtb FBA inh 120 and CCHF vOTU inh inactive.
`CCN(CC)c1ccc(/C=N/NC(=O)CNC(=O)C2COc3ccccc3O2)c(O)c1` (stereo not drawn) gave GDH-TPI inh 33, BH1578 lux ind inactive, Mtb FBA inh inactive and CCHF vOTU inh inactive.
Screening O=C(NCCc1ccccc1)c1coc(=O)c(Br)c1 returned GDH-TPI inh 41.4, BH1578 lux ind inactive, Mtb FBA inh inactive and CCHF vOTU inh inactive.
`COc1ccc2c(c1)c1ncn(CCN3CCNCC3)c(=O)c1n2C` gave GDH-TPI inh inactive, BH1578 lux ind inactive, Mtb FBA inh 129 and CCHF vOTU inh inactive.
`COc1ccc(Cc2noc(CN3CCN(c4ccc(Cl)cn4)CC3)n2)cc1OC` gave GDH-TPI inh inactive, BH1578 lux ind inactive, Mtb FBA inh inactive and CCHF vOTU inh inactive.
Screening Cc1cccn2c(=O)c3cc(C(=O)NCCN4CCOCC4)c(=N)n(CCCN4CCOCC4)c3nc12 returned GDH-TPI inh inactive, BH1578 lux ind inactive, Mtb FBA inh 114 and CCHF vOTU inh inactive.
CCN(CC)c1ccc(NC(=O)CN2C(=O)CC(C)(C)S(=O)(=O)c3ccccc32)c(C)c1 was read as GDH-TPI inh inactive, BH1578 lux ind inactive, Mtb FBA inh inactive and CCHF vOTU inh inactive.
Cc1ccc(O)c(C(CC(=O)NCc2cccnc2)c2ccccc2)c1 (stereo not drawn) was read as GDH-TPI inh inactive, BH1578 lux ind inactive, Mtb FBA inh inactive and CCHF vOTU inh inactive.
Cc1c(Cc2ccccc2)c(=O)oc2c(C)c(OC(C)C(=O)NCC3CCC(C(=O)O)CC3)ccc12 (stereo not drawn) was read as GDH-TPI inh inactive, BH1578 lux ind inactive, Mtb FBA inh inactive and CCHF vOTU inh inactive.
Screening CCOC(=O)[C@H]1[C@H]2COc3cc(OC)ccc3[C@@H]2N2C(=O)CN(CCc3c[nH]c4ccccc34)C(=O)[C@@]12C returned GDH-TPI inh inactive, BH1578 lux ind inactive, Mtb FBA inh inactive and CCHF vOTU inh inactive.
For O=C(O)c1cc(-c2ccco2)nc2ccccc12 the results were GDH-TPI inh inactive, BH1578 lux ind inactive, Mtb FBA inh 181 and CCHF vOTU inh inactive.
Screening O=C(N/N=C/c1cc2cc3c(cc2nc1Cl)OCO3)c1ccncc1 returned GDH-TPI inh 69, BH1578 lux ind inactive, Mtb FBA inh inactive and CCHF vOTU inh inactive.
`C/C(=N\Nc1nc2ccccc2[nH]1)c1ccc2c(c1)OCO2` gave GDH-TPI inh 31, BH1578 lux ind inactive, Mtb FBA inh inactive and CCHF vOTU inh inactive.
COCCCNC(=O)C1CCN(S(=O)(=O)c2c(C)noc2/C=C\c2ccc(OC)cc2)CC1 was read as GDH-TPI inh 39, BH1578 lux ind inactive, Mtb FBA inh inactive and CCHF vOTU inh inactive.
For Cc1cc(N(C)Cc2ccccc2)nc2cc(O)ccc12 the results were GDH-TPI inh inactive, BH1578 lux ind inactive, Mtb FBA inh active and CCHF vOTU inh inactive.
Screening CC(=O)c1cc(F)c(N2CCN(C(=O)C(C)(C)C)CC2)cc1C returned GDH-TPI inh inactive, BH1578 lux ind inactive, Mtb FBA inh inactive and CCHF vOTU inh inactive.
For CC(OC(=O)/C(C#N)=C/c1ccco1)C(=O)N(C)c1ccccc1 (stereo not drawn) the results were GDH-TPI inh 32, BH1578 lux ind inactive, Mtb FBA inh inactive and CCHF vOTU inh inactive.
For COc1cccc(C2C(C#N)=C(N)N(N(C)C)C3=C2C(=O)CC(C)(C)C3)c1 (stereo not drawn) the results were GDH-TPI inh inactive, BH1578 lux ind inactive, Mtb FBA inh inactive and CCHF vOTU inh inactive.
`CN(CC(=O)Nc1cccc(F)c1)C(=O)CCNC(=O)c1ccc(Br)cc1` gave GDH-TPI inh inactive, BH1578 lux ind inactive, Mtb FBA inh inactive and CCHF vOTU inh inactive.
Screening CCN1C(=O)/C(=C\N(C)C)NC1=S returned GDH-TPI inh 33.6, BH1578 lux ind inactive, Mtb FBA inh inactive and CCHF vOTU inh inactive.
